# Compound activity deposited in PubChem BioAssay by National Center for Advancing Translational Sciences (NCATS).
# aSyn yeast inh: alpha-synuclein toxicity inhibition in yeast. Yeast expressing alpha-synuclein, growth rescue, BacTiter-Glo, 24 h. Potency, µM (top dose mostly 46.1 µM), for the others: top-dose growth rescue (activation), usual class: activators. 0.14% of 370,000 active; further: % of control where 0% means no effect; nearly all actives have a fitted effect of over 65% in size
#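 Screening used galactose-induced yeast with toxic alpha-synuclein levels, exposed to compound for 24 hr at 30 deg C. Cell growth, read with BacTiter-Glo luminescence, gave the measured signal.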
# Abeta rescue: A-beta toxicity reversal in yeast; yeast expressing A-beta42, growth rescue, OD600, 48 h; response scale: 0% DMSO, 100% iron-clioquinol control; Potency, µM (titrated, usually from 46.1 µM), most hits filed as activators; 0.063% of 410,000 active; AID 1347071; further: nearly all actives have a fitted effect of over 55% in size
#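 Yeast A-beta toxicity model in growth medium with pinned compounds, 48 h at 30 C; growth read as absorbance at 600 nm. Normalized to FeCl3/clioquinol equimolar mix (positive) and DMSO (negative).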
# FUS yeast rescue: rescues growth of FUS-expressing yeast. S. cerevisiae FUS-expressing, growth rescue, OD600, 24 h. Potency, µM (titrated, usually from 76.6 µM), hits mostly activators. 0.24% of 390,000 active;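 further: plate controls were DMSO vehicle for no effect and reference control for full effect; nearly all actives have a fitted effect of over 55% in size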
#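 Yeast expressing FUS under galactose induction, OD 0.005 in 2% galactose medium; compounds in a dilution series, 24 h at 30C. Growth rescue by absorbance at 600 nm; CP55940 positive control, DMSO negative.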
# TDP43 rescue: inhibitors of TDP-43 toxicity in yeast. TDP-43 expressing yeast growth rescue, BacTiter-Glo, 24 h. Potency, µM (series often up to 46.1 µM), for inactives: at the highest dose growth rescue (activation), usual class: activators. 1.8% of 410,000 active. AID 652104; further: % of control where 0% means no effect; nearly all actives have a fitted effect of over 50% in size
#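 Readout is BacTiter-Glo luminescence of cell growth, so inhibitors register as activators. TDP-43-expressing yeast at OD600=0.02 in galactose medium, after raffinose pregrowth to mid-log, were incubated with compound for 24 hr at 30 deg C.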
# * = called active by the depositor; i = inactive; ? = inconclusive; / = no result shown; ! = not confirmed by another sample; [ ] = dose if it differs, or a comment. An excerpt weighted towards active compounds, which were near 2.1% of everything screened. The call rests on the fitted dose curve; in most records, active means well fitted curve in the direction sought with a large enough effect; inconclusive means small, poorly fitted or top-dose-only effect, or another doubt; inactive means no such curve, though single readings can be large; an effect the other way counts as inactive or inconclusive. Potency means the concentration at half of the fitted maximal effect.
SMILES,aSyn yeast inh,Abeta rescue,FUS yeast rescue,TDP43 rescue
Cc1c(C(=O)NCCSCc2c(F)cccc2Cl)cnn1-c1ccc(Cl)cc1,-1.1%,i,i,20µM*
Cc1ccccc1CN1C(=O)C(O)(CC(=O)c2cccc(Br)c2)c2ccccc21 (stereo not drawn),/,i,i,23.1%
O=C1NC[C@H](c2ccccc2)OC(=O)[C@@H](Cc2ccc(F)cc2)CC/C=C/C[C@H]1CC(=O)N(CCO)Cc1ccccc1,2.9%,i,?,19.1%
Cc1onc(C(=O)Nc2cccc(C(F)(F)F)c2)c1[N+](=O)[O-],-12.8%,i,i,12.6µM*
O=C(Nc1cccc(-c2csc(Nc3ccccc3)n2)c1)c1ccccc1,-21.9%,i,i,6.31µM*
CCS(=O)(=O)Nc1ccc2c(c1)C(=O)N(C)[C@@H]1CC[C@H](CC(=O)NCCCN3CCOCC3)O[C@H]1CO2,/,/,i,/
CC1CCN(S(=O)(=O)c2ccc3c(c2)N(CC(=O)NCCc2ccc(Cl)cc2)C(=O)CO3)CC1,18.3%,i,?,-2.2%
CCOc1ccc(NC(=O)CN(c2ccccc2OCC)S(=O)(=O)c2ccccc2)cc1,/,i,i,0.0%
C[N+](C)(C)c1ccc(/C=C/c2ccnc3ccccc23)cc1,-37.8%,/,/,/
Cc1ccc(/C=N/Nc2nc3ccccc3s2)o1,-0.2%,?,i,11.2µM*
COc1cc(OC)c(NC(=O)CCCn2nc(C)c3sc4ccccc4c3c2=O)cc1Cl,/,i,i,22.7%
O=C(C1CC1)N1CCc2cc(Br)cc(S(=O)(=O)N3CCN(c4cccc(C(F)(F)F)c4)CC3)c21,/,i,i,28.2%
COc1ccc(-c2noc(CN(C(=O)C(C)Oc3ccc(C)cc3)C(C)C)n2)cc1 (stereo not drawn),/,i,i,35.5µM*
Cn1c2ccccc2c2cc(C(=O)N3CCOCC3)sc21,2.8%,i,i,14.1µM*
COc1ccc(CC(=O)O/N=C(\N)c2ccc(C)cc2)cc1,3.7%,i,i,7.94µM*
CCCCNC(=O)c1nn(C)c2c1CSc1ccccc1-2,/,i,i,35.5µM*
COC(=O)c1cc(-c2ccc(C)c(C)c2)c(=O)n2c1CCC2,/,/,i,/
CNC(=S)N1N=C(c2cccs2)CC1c1ccc(F)cc1 (stereo not drawn),10.2%,i,i,10µM*
CCc1nnc(NC(=O)CSc2nccn2Cc2ccc(F)cc2)s1,-5.8%,i,i,-14.2%
COc1cc(OC)c(C(=O)O/N=C(\N)c2ccc(C)cc2)cc1OC,-17.9%,i,i,11.2µM*
O=C1CC(O)(C(F)(F)F)Oc2c1ccc1ccccc21 (stereo not drawn),12.6µM*,i,i,14.4%
Cc1cccc(NC(=O)CN2C(=O)CSc3ccc(S(=O)(=O)N4CCCC4)cc32)c1C,/,i,i,4.1%
CNC(=O)C1CCC(Cn2c(=O)c3sccc3n(CC(=O)NCc3ccc(C)cc3)c2=O)CC1 (stereo not drawn),/,i,i,13.2%
CCOC(=O)c1c(CSc2ccccc2)oc2ccc(O)cc12,3.6%,i,i,20µM*
CCCC(=O)N1CCC[C@]2(CC[C@@H](CCC(=O)OCC)O2)C1,/,/,i,/
SMILES,aSyn yeast inh,Abeta rescue,FUS yeast rescue,TDP43 rescue
COCCNC(=O)c1ccc2c(=O)n(CCc3ccccc3)c(SCC(=O)CC(=O)OC)nc2c1,/,i,?,14.2%
Cn1c(CO)c(-c2ccccc2)c2cc([N+](=O)[O-])ccc21,-5.5%,i,i,14.1µM*
CCCc1nnc(NC(=O)Cn2c(=O)oc3cc(Br)ccc32)s1,-12.7%,i,i,-14.4%
COc1cccc(/C=N/c2oc(-c3ccccc3)cc2C#N)c1O,14.3%,i,i,12.6µM*
CCCN1CCOC(CC(=O)Nc2ccc([N+](=O)[O-])cc2)C1=O (stereo not drawn),2.7%,i,i,20µM*
Cc1ccc2cc3cc(C(=O)N4CCN(C(=O)c5ccco5)CC4)sc3nc2c1,-1.4%,i,i,12.6µM*
COc1ccc(-c2csc(Nc3ccccc3)n2)cc1,-26.9%,?,i,10µM*
CCOC(=O)CN(Cc1ccccc1)C(C(=O)NC1CCCCC1)c1ccccc1 (stereo not drawn),/,i,i,?
O=C(COc1ccccc1)NCC1COc2ccccc2O1 (stereo not drawn),8.1%,i,i,8.9%
O=C(Cc1ccccc1)N(Cc1cccnc1)c1nc2c(F)cc(F)cc2s1,/,i,i,17.8µM*
S=C(NCCc1ccc(Cl)cc1)NC1CCCCC1,-6.7%,?,i,0.0%
CCOC(=O)[C@@]12CCCC3=C1N(CCC3)C(=O)[C@H]2CC(=O)N1CCCCC1,/,/,i,/
CN(C(=O)COc1cc(=O)n(C)c2ccccc12)c1ccc(Cl)cc1,0.9%,i,i,-1.8%
Cc1cc(C(Br)(Br)Br)nc2ccccc12,1.6%,/,/,/
O=c1cc(-c2ccccc2)n(S(=O)(=O)c2ccc3ccccc3c2)o1,20µM*,i,i,?
Cc1c(CCNC(=O)c2c(F)cccc2F)sc2nc(-c3ccc(F)cc3)nn12,/,i,i,23.6%
Cc1ccc(Cl)cc1N1CCN(C(=O)c2cnc(N3CCOCC3)c3ccccc23)CC1,/,i,15.8µM*,22.4µM*
Cc1nnc2c3ccccc3nc(N3CCN(c4cccc(Cl)c4)CC3)n12,/,i,i,25.1µM*
CCOC(=O)CC[C@@]1(C(=O)OCC)C[C@@H](CC(=O)N2CCCC2)C(=O)N2CCCC=C21,/,/,i,/
Cc1ccc(Nc2ncc(C(=O)NCCCN3CCN(C)CC3)c3ccccc23)cc1Cl,-3.0%,i,i,/
N/C(=N\OC(=O)c1ccccc1Cl)c1ccncc1,6.7%,i,i,25.1µM*
CCN1CCOC(=O)C1CC(=O)Nc1cccc(OC)c1 (stereo not drawn),/,i,i,?
Cc1cccc(NC(=S)NCCc2ccccc2)c1C,-2.3%,i,i,17.8µM*
CCOC(=O)Cn1cc(C(=O)c2cccs2)c2ccccc21,-0.5%,i,i,17.8µM*
CCN1CCCC1CN(Cc1cc2cc(C)ccc2[nH]c1=O)C(=O)Nc1ccccc1OC (stereo not drawn),-0.8%,i,22.4µM*,-5.8%
SMILES,aSyn yeast inh,Abeta rescue,FUS yeast rescue,TDP43 rescue
CCOC(=O)C1CCCN(C2CC(=O)N(c3ccc(N4C(=O)CC(N5CCCC(C(=O)OCC)C5)C4=O)cc3)C2=O)C1 (stereo not drawn),5.7%,i,i,8.0%
CCCn1c(NC(=O)c2ccc(F)cc2)nc2ccccc21,1.0%,i,i,0.0%
O=C(CSc1nnc(-c2ccccc2)n1-c1ccccc1)Nc1ccc(Oc2ccccc2)cc1,/,/,i,/
Cc1ccccc1CNC(=O)CN1CCSc2ccccc21,1.1%,i,i,12.9%
O=C(NCc1ccccn1)c1cc(-c2ccccc2Cl)nc2ccccc12,5.3%,i,/,20µM*
O=C1CC(O)(C(F)F)Oc2ccc3ccccc3c21 (stereo not drawn),-0.9%,i,/,-0.1%
O=C(Nc1cccc(-c2csc(Nc3cccc(C(F)(F)F)c3)n2)c1)c1ccccc1,-23.3%,i,i,17.8µM*
COc1ccc(-c2c(C)nn3c(C)cc(C)nc23)cc1,-6.3%,i,i,14.1µM*
